{"source": "PubChem BioAssay (NCATS)", "key": {"[1]": {"molecular_target": "Calcium and integrin-binding protein 1 (Homo sapiens) (UniProt Q99828)", "sequence (Q99828 whole entry, looked up)": "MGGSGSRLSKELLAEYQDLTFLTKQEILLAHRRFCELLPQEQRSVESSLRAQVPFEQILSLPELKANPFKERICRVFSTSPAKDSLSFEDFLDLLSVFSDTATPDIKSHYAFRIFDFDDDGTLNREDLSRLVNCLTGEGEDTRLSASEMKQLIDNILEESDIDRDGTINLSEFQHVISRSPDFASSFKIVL", "experiment": "Validation qHTS for Identification of Calcium Integrin Binding protein 1 (CIB1) Competitor (AID 1508618)", "details": "CIB1-GST / FITC-alphaIIb peptide fluorescence polarization; series mostly up to 114 µM", "outline": "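CIB1-GST (1 uM final) in 5 mM HEPES pH 7.4, 125 mM NaCl, 5 mM CaCl2, 0.01% Tween20 was preincubated 15 min at room temperature with compound (up to 114 uM), then FITC-alphaIIb peptide (100 nM) added for 15 min; fluorescence polarization read.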"}, "[2]": {"experiment": "Primary qHTS for small molecule stabilizers of the endoplasmic reticulum resident proteome: Secreted ER Calcium Modulated Protein (SERCaMP) assay (AID 1508630)", "details": "SH-SY5Y GLuc-SERCaMP (Gaussia luciferase released on ER calcium loss) secretion, thapsigargin, luminescence; series mostly up to 38.4 µM", "outline": "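GLuc-SERCaMP-expressing SH-SY5Y cells, pretreated 16 h with compound, are challenged with thapsigargin to empty ER calcium stores; after 4 h, coelenterazine is added directly to the medium and luminescence is imaged.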"}, "Papain (Carica papaya)": {"molecular_target": "Papain (Carica papaya) (UniProt P00784)", "sequence (P00784 whole entry, looked up)": "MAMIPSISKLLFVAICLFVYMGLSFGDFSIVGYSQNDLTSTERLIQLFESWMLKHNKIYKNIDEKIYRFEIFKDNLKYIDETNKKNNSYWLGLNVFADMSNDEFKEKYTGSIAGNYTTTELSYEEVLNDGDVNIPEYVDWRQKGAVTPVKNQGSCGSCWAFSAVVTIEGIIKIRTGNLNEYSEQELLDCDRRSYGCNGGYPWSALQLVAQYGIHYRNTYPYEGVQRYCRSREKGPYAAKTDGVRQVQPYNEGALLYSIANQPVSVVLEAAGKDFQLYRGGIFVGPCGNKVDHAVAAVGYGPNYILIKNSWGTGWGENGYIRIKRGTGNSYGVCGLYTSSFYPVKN", "experiment": "Primary qHTS assay for inhibitors of the protease papain (AID 1645873);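 further: papain turnover of Z-FR-AMC read as the AMC fluorescence gain over 10 min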; further: potency means the concentration at half of the fitted maximal effect", "details": "papain Z-FR-AMC cleavage, AMC fluorescence; series mostly up to 49.8 µM"}, "[3]": {"molecular_target": "Catechol O-methyltransferase (Homo sapiens) (UniProt P21964)", "sequence (P21964 whole entry, looked up)": "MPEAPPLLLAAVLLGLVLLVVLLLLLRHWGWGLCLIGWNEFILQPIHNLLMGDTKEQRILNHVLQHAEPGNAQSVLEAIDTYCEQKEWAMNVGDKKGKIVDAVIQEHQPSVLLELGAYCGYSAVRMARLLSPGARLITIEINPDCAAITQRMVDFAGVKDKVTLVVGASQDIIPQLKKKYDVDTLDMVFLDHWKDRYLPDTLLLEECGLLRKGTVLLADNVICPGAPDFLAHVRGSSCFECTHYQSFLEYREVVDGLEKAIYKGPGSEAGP", "experiment": "Confirmatory Screen for Target Class Profiling of Small Molecule Inhibitors of Methyltransferases (AID 1745852; calls by dose curve)", "details": "MTase-Glo luminescence, SAH detection, recombinant enzyme; measured here: COMT max response; stronger effect = lower value"}, "[4]": {"molecular_target": "Guanidinoacetate N-methyltransferase (Homo sapiens) (UniProt Q14353)", "experiment": "Confirmatory Screen for Target Class Profiling of Small Molecule Inhibitors of Methyltransferases (AID 1745852)", "details": "MTase-Glo luminescence, SAH detection, recombinant enzyme; activity change, negative = inhibition: at 57.3 µM (top of the series)"}, "[5]": {"molecular_target": "Nicotinamide N-methyltransferase (Homo sapiens) (UniProt P40261)", "sequence (P40261 whole entry, looked up)": "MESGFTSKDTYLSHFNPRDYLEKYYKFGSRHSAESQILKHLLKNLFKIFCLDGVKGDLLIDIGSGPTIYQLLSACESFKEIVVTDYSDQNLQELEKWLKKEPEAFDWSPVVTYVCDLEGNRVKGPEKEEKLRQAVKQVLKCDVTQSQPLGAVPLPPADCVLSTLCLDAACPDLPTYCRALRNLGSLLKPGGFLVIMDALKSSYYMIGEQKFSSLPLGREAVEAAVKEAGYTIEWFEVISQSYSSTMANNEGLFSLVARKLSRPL", "experiment": "Confirmatory Screen for Target Class Profiling of Small Molecule Inhibitors of Methyltransferases (AID 1745852)", "details": "MTase-Glo luminescence, SAH detection, recombinant enzyme; measured here: NNMT max response; stronger effect = lower value"}, "[6]": {"molecular_target": "Phenylethanolamine N-methyltransferase (Homo sapiens) (UniProt P11086)", "sequence (P11086 whole entry, looked up)": "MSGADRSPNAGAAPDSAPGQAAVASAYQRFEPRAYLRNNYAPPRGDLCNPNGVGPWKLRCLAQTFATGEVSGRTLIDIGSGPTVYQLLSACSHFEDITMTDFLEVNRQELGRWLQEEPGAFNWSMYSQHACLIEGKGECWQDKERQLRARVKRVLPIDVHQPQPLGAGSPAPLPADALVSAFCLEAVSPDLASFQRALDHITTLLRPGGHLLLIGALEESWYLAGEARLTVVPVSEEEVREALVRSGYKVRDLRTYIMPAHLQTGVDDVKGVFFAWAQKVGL", "experiment": "Confirmatory Screen for Target Class Profiling of Small Molecule Inhibitors of Methyltransferases (AID 1745852)", "details": "MTase-Glo luminescence, SAH detection, recombinant enzyme; measured here: PNMT max response; stronger effect = lower value"}, "[7]": {"experiment": "Primary qHTS for inhibitors of nuclear receptor binding SET domain protein 2 (NSD2) in an isogenic RCH-ACV NSD2 p.E1099K mutant (9B) (AID 1645876); further: nearly all actives have a fitted effect of over 70% in size", "details": "RCH-ACV NSD2 E1099K (9B) viability, CellTiter-Glo, 72 h; series mostly up to 44.9 µM"}, "[8]": {"experiment": "Primary qHTS for inhibitors of nuclear receptor binding SET domain protein 2 (NSD2) in an RCH-ACV wild type WT cells (2C) (AID 1645877); further: nearly all actives have a fitted effect of over 70% in size", "details": "RCH-ACV NSD2 WT (2C) viability, CellTiter-Glo, 72 h; series mostly up to 44.9 µM"}, "[9]": {"molecular_target": "Rap guanine nucleotide exchange factor 3 (Homo sapiens) (UniProt O95398)", "sequence (O95398 whole entry, looked up)": "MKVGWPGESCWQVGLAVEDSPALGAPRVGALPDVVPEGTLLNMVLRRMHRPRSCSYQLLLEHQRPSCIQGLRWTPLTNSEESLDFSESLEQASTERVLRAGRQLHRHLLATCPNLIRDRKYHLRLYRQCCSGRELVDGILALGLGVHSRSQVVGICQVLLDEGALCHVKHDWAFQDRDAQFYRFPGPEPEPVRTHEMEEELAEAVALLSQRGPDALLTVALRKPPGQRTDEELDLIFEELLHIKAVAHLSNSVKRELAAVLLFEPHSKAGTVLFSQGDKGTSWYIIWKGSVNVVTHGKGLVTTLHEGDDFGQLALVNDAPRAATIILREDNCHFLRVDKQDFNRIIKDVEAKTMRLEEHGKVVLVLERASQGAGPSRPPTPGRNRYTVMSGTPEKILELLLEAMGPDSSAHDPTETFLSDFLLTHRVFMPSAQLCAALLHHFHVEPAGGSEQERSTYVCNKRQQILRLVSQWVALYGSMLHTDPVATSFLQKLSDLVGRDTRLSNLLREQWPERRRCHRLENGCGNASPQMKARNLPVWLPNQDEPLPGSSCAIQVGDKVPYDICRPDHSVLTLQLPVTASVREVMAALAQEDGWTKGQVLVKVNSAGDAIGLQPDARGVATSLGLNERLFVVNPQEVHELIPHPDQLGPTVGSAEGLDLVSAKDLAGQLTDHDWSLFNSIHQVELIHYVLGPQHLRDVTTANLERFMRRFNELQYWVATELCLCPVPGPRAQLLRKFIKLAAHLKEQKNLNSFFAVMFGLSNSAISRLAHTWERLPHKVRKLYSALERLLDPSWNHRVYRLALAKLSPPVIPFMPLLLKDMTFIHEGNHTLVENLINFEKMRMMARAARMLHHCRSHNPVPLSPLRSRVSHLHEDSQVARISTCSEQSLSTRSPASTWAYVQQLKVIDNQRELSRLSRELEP", "experiment": "Confirmatory qHTS for antagonist of cAMP-regulated guanine nucleotide exchange factor 3 (EPAC1) (AID 1645880); further: nearly all actives have a fitted effect of over 55% in size; further: potency means the concentration at half of the fitted maximal effect", "details": "EPAC1 Rap1B-BODIPY-GDP exchange, fluorescence; series mostly up to 115 µM", "outline": "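Nucleotide exchange uses 100 nM EPAC1, 250 nM RAP1B-BODIPY-GDP and 50 uM GDP, with compounds in a concentration-titration series. After 5 min at room temperature, fluorescence (480 nm ex/540 nm em) is read every 5 min for 30 min. Data are normalized to control ATA and DMSO.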"}, "[10]": {"molecular_target": "Rap guanine nucleotide exchange factor 3 (Homo sapiens) (UniProt O95398)", "experiment": "Confirmatory qHTS for agonist of cAMP-regulated guanine nucleotide exchange factor 3 (EPAC1) (AID 1645881);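 further: EPAC1 catalysed release of BODIPY-GDP from Rap1B seen as fluorescence loss; nearly all actives have a fitted effect of over 75% in size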", "details": "EPAC1 Rap1B BODIPY-GDP exchange fluorescence; series mostly up to 154 µM"}, "[11]": {"molecular_target": "Rap guanine nucleotide exchange factor 4 (Homo sapiens) (UniProt Q8WZA2)", "sequence (Q8WZA2 whole entry, looked up)": "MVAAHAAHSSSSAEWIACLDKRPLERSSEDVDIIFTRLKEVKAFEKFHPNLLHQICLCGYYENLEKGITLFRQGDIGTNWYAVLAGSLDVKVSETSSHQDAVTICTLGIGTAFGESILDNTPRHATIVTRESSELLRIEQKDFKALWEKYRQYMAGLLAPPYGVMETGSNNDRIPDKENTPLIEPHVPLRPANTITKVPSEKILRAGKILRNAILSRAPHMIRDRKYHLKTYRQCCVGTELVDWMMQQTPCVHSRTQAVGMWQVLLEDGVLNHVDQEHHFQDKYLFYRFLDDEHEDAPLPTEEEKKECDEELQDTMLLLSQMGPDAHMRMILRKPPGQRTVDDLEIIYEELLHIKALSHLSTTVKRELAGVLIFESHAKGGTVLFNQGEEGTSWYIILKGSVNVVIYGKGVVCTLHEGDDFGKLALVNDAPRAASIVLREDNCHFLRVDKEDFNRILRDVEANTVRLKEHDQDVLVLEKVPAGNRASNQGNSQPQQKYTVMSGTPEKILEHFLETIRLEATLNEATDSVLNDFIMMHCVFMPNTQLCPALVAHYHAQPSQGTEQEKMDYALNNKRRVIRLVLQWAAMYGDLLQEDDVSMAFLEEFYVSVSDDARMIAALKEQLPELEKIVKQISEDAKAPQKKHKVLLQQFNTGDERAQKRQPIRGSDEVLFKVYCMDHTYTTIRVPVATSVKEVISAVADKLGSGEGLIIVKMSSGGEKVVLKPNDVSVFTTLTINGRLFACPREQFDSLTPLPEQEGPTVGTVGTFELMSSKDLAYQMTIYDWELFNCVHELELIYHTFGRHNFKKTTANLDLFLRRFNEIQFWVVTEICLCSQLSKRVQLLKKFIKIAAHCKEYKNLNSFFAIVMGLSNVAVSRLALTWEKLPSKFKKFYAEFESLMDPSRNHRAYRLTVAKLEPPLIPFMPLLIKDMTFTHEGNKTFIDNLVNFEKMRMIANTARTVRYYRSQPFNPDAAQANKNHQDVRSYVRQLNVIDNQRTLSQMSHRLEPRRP", "experiment": "Confirmatory qHTS for agonist of cAMP-regulated guanine nucleotide exchange factor 4 (EPAC2) (AID 1645884);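 further: nucleotide exchange releases bodipy-GDP from Rap1 and this lowers its fluorescence; nearly all actives have a fitted effect of over 65% in size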", "details": "EPAC2 GEF activity, Rap1B-BODIPY-GDP fluorescence; series mostly up to 154 µM"}, "[12]": {"molecular_target": "Rap guanine nucleotide exchange factor 4 (Homo sapiens) (UniProt Q8WZA2)", "experiment": "Confirmatory qHTS for antagonist of cAMP-regulated guanine nucleotide exchange factor 4 (EPAC2) (AID 1645885); further: potency means the concentration at half of the fitted maximal effect; nearly all actives have a fitted effect of over 25% in size", "details": "EPAC2 Rap1B-BODIPY-GDP exchange fluorescence, biochemical; series mostly up to 114 µM"}}, "note": "Inconclusive results are not listed. A call without a number means that no potency is given here. Activity calls are given as the source filed them. Unless noted, the call rests on the fitted dose curve; in most records, active means well fitted curve in the direction sought with a large enough effect; inconclusive means small, poorly fitted or top-dose-only effect, or another doubt; inactive means no such curve, though single readings can be large; an effect the other way counts as inactive or inconclusive."}
{"smiles": "CC1CCN=C(N)S1", "note": "(stereo not given)", "values": [{"measurement": "Potency", "setting": "[1]", "result": "inactive"}, {"measurement": "Potency", "setting": "[2]", "result": "inactive"}, {"measurement": "Potency", "setting": "Papain (Carica papaya)", "result": "inactive"}, {"measurement": "activity", "setting": "[3]", "result": 4.68, "unit": "%"}, {"measurement": "activity change, negative = inhibition", "setting": "[4]", "result": 0.929, "unit": "%"}, {"measurement": "activity", "setting": "[5]", "result": -17.8, "unit": "%"}, {"measurement": "activity", "setting": "[6]", "result": -0.769, "unit": "%"}]}
{"smiles": "CC1=C(/C=C/C(C)=C/C=C/C(C)=C\\C(=O)O)C(C)(C)CCC1", "values": [{"measurement": "Potency", "setting": "[1]", "result": "inactive"}, {"measurement": "Potency", "setting": "[2]", "result": "inactive"}, {"measurement": "Potency", "setting": "Papain (Carica papaya)", "result": "inactive"}, {"measurement": "Potency", "setting": "[7]", "result": "inactive"}, {"measurement": "Potency", "setting": "[8]", "result": "inactive"}]}
{"smiles": "O=c1[nH]c2cc(Cl)ccc2c(O)c1-c1ccc(Oc2ccccc2)cc1", "values": [{"measurement": "Potency", "setting": "[1]", "result": "inactive"}, {"measurement": "Potency", "setting": "Papain (Carica papaya)", "result": "inactive"}]}
{"smiles": "NCC(O)C1CCCCCCC1", "note": "(stereo not given)", "values": [{"measurement": "Potency", "setting": "[1]", "result": "inactive"}, {"measurement": "Potency", "setting": "[2]", "result": "inactive"}, {"measurement": "Potency", "setting": "Papain (Carica papaya)", "result": "inactive"}, {"measurement": "activity", "setting": "[3]", "result": -3.91, "unit": "%"}, {"measurement": "activity change, negative = inhibition", "setting": "[4]", "result": 2.24, "unit": "%"}, {"measurement": "activity", "setting": "[5]", "result": -12, "unit": "%"}, {"measurement": "activity", "setting": "[6]", "result": -45.1, "unit": "%"}]}
{"smiles": "O=C(O)/C=C/c1ccc(O)c(O)c1", "values": [{"measurement": "Potency", "setting": "[1]", "result": "inactive"}, {"measurement": "Potency", "setting": "[2]", "result": "inactive"}, {"measurement": "Potency", "setting": "Papain (Carica papaya)", "result": "inactive"}, {"measurement": "activity", "setting": "[3]", "result": 150, "unit": "%"}, {"measurement": "activity change, negative = inhibition", "setting": "[4]", "result": 0.674, "unit": "%"}, {"measurement": "activity", "setting": "[5]", "result": -14.8, "unit": "%"}, {"measurement": "activity", "setting": "[6]", "result": -0.851, "unit": "%"}]}
{"smiles": "O=C1Nc2ccc(I)cc2/C1=C/c1cc(Br)c(O)c(Br)c1", "values": [{"measurement": "Potency", "setting": "[1]", "result": "inactive"}, {"measurement": "Potency", "setting": "[2]", "result": "inactive"}, {"measurement": "Potency", "setting": "Papain (Carica papaya)", "result": "inactive"}, {"measurement": "Potency", "setting": "[8]", "result": "inactive"}, {"measurement": "Potency", "setting": "[9]", "result": "19.8 µM (active)"}, {"measurement": "Potency", "setting": "[10]", "result": "inactive"}, {"measurement": "Potency", "setting": "[11]", "result": "inactive"}, {"measurement": "Potency", "setting": "[12]", "result": "35 µM (active)"}]}
{"smiles": "O=C(O)Cc1c[nH]c2ccc(O)cc12", "values": [{"measurement": "Potency", "setting": "[1]", "result": "inactive"}, {"measurement": "Potency", "setting": "Papain (Carica papaya)", "result": "inactive"}]}
{"smiles": "CCCn1c(=O)c2[nH]c(-c3ccc(S(=O)(=O)O)cc3)nc2n(CCC)c1=O", "values": [{"measurement": "Potency", "setting": "[1]", "result": "inactive"}, {"measurement": "Potency", "setting": "[2]", "result": "inactive"}, {"measurement": "Potency", "setting": "Papain (Carica papaya)", "result": "25.1 µM (active)"}]}
{"smiles": "COc1ccc(CCn2nnnc2C2(c3ccc(C)cc3)CC2)cc1", "values": [{"measurement": "Potency", "setting": "[1]", "result": "inactive"}, {"measurement": "Potency", "setting": "[2]", "result": "inactive"}, {"measurement": "Potency", "setting": "[9]", "result": "inactive"}, {"measurement": "Potency", "setting": "[10]", "result": "inactive"}]}
{"smiles": "C=CCN1CCc2c(cc(O)c(O)c2Cl)C(c2ccccc2)C1", "note": "(stereo not given)", "values": [{"measurement": "Potency", "setting": "[1]", "result": "inactive"}, {"measurement": "Potency", "setting": "[2]", "result": "inactive"}, {"measurement": "Potency", "setting": "Papain (Carica papaya)", "result": "inactive"}, {"measurement": "activity", "setting": "[3]", "result": 72.4, "unit": "%"}, {"measurement": "activity change, negative = inhibition", "setting": "[4]", "result": 5.83, "unit": "%"}, {"measurement": "activity", "setting": "[5]", "result": -9.01, "unit": "%"}, {"measurement": "activity", "setting": "[6]", "result": 8.41, "unit": "%"}]}
{"smiles": "CC(/C=C/c1cccc(Oc2ccc(F)cc2)c1)N(O)C(N)=O", "note": "(stereo not given)", "values": [{"measurement": "Potency", "setting": "[1]", "result": "inactive"}, {"measurement": "Potency", "setting": "[2]", "result": "inactive"}, {"measurement": "Potency", "setting": "[9]", "result": "inactive"}, {"measurement": "Potency", "setting": "[10]", "result": "inactive"}, {"measurement": "Potency", "setting": "[11]", "result": "inactive"}, {"measurement": "Potency", "setting": "[12]", "result": "44.1 µM (active)"}]}
{"smiles": "Nc1nc2[nH]c(=O)cnc2c(=O)[nH]1", "values": [{"measurement": "Potency", "setting": "[1]", "result": "inactive"}, {"measurement": "Potency", "setting": "Papain (Carica papaya)", "result": "inactive"}]}
